# Results reported in PubChem BioAssay (Tox21).
# Inconclusive results are not listed. Entries that show only a call come without a potency. The source made the active and inactive calls. The call rests on the fitted dose curve.
# How the values were obtained:
# [1] = target: Acetylcholinesterase (Homo sapiens) (UniProt P22303); assay: Acetylcholinesterase (AChE) small molecule antagonists: colormetric cell-based qHTS assay (AID 1347395); further: nearly all actives have a fitted effect of over 30% in size
# Chain of Acetylcholinesterase (Homo sapiens) (P22303 whole entry, looked up): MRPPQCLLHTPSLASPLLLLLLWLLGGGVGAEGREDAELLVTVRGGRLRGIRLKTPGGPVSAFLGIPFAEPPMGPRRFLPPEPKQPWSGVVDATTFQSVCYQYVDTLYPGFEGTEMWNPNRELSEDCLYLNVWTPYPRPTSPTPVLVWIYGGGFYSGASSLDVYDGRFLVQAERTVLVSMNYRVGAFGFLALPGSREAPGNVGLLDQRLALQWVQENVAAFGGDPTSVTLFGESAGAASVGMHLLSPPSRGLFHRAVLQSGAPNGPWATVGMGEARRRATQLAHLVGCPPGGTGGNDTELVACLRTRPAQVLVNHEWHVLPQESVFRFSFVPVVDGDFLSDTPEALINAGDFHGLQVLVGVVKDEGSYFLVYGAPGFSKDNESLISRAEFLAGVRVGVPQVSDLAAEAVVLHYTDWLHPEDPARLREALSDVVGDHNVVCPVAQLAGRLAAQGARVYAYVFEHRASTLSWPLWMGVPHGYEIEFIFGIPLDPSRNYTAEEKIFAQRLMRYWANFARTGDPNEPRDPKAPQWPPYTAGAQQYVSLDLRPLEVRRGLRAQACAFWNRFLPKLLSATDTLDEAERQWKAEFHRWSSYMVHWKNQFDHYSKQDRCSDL
# How it was run: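 SH-SY5Y cells, plated overnight at 37 C, were exposed to compounds for 30 min at 37 C and 5% CO2. Acetylthiocholine plus DTNB was then added, and thiocholine from endogenous AChE was quantified colorimetrically after 90 min at 37 C.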
# [2] = target: Acetylcholinesterase (Homo sapiens) (UniProt P22303); assay: Acetylcholinesterase (AChE) small molecule antagonists: enzyme-based qHTS assay (AID 1347397); settings: Potency: AChE enzyme activity inhibition; outcome: AChE enzyme activity inhibition; further: nearly all actives have a fitted effect of over 55% in size
# How it was run: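 Recombinant human AChE, dispensed at 50 mU/mL, was preincubated with Tox21 10K compounds or DMSO vehicle for 30 min at room temperature. DTNB plus acetylthiocholine was then added, and thiocholine was measured colorimetrically after a further 10 min.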
# [3] = target: Acetylcholinesterase (Homo sapiens) (UniProt P22303); assay: Acetylcholinesterase (AChE) small molecule antagonists: fluorescence cell-based qHTS assay (AID 1347398); settings: Potency: AChE activity; outcome: AChE activity; further: nearly all actives have a fitted effect of over 50% in size; further: potency means the concentration at half of the fitted maximal effect
# How it was run: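 Human SH-SY5Y cells were plated overnight at 37 C, exposed to compound for 30 min at 37 C, 5% CO2, then given acetylthiocholine plus Thiolite Green for 40 min at room temperature; thiocholine fluorescence (Ex/Em 490/520 nm) reports endogenous AChE activity.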
# [4] = target: Acetylcholinesterase (Homo sapiens) (UniProt P22303); assay: Acetylcholinesterase (AChE) small molecule antagonists: enzyme-based qHTS assay with human liver microsomes (AID 1347399); settings: Potency: qHTS inhibition; outcome: qHTS inhibition; further: nearly all actives have a fitted effect of over 60% in size
# How it was run: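 Recombinant human AChE (50 mU/mL in the enzyme mix) and human liver microsomes (0.25 mg/mL final) were preincubated with compound and NADPH (0.25 mg/mL final) for 30 min at 37 C. Acetylthiocholine/DTNB was then added; thiocholine was read colorimetrically after 10 min at room temperature.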
Structure (SMILES),Potency [1],Potency [2],Potency [3],Potency [4]
CC(C)C(O)C(C)(C)CO (centres undefined),inactive,inactive,inactive,inactive
CC(=O)OCC(=O)[C@@]1(OC(C)=O)[C@@H](C)C[C@H]2[C@@H]3C[C@H](F)C4=CC(=O)C=C[C@]4(C)[C@@]3(F)[C@@H](O)C[C@@]21C,inactive,inactive,inactive,inactive
OCC(CO)n1cnc(-c2ccc(F)cc2)c1-c1ccnc(Oc2ccccc2)n1,inactive,inactive,inactive,inactive
CCCCCO,inactive,inactive,inactive,inactive
Nc1ccccc1S(=O)(=O)c1ccccc1,inactive,inactive,inactive,inactive
CCCCOCCOC(=O)COc1ccc(Cl)cc1Cl,inactive,inactive,inactive,inactive
Oc1ccc(Cl)cc1C1CCCC1,inactive,inactive,inactive,inactive
CC1(C)C(=O)N(Br)C(=O)N1Cl,inactive,inactive,inactive,inactive
Nc1ncnc2c1ncn2Cc1c(F)cccc1Cl,inactive,inactive,inactive,inactive
CC(C)Nc1ccc(NC(C)C)c2c1C(=O)c1ccccc1C2=O,inactive,inactive,inactive,inactive
CCC(C(=O)OCCOCCN(CC)CC)c1ccccc1 (centres undefined),inactive,inactive,inactive,inactive
O=C1CCCCCCCCCCCCCCCO1,inactive,inactive,inactive,inactive
O=C(NN1CCCC1)NS(=O)(=O)c1ccc(Cl)cc1,inactive,inactive,inactive,inactive
CC(CN=Cc1ccccc1O)N=Cc1ccccc1O (centres undefined),inactive,inactive,inactive,inactive
Cc1cccc(C)c1NC(=O)CN(CC(=O)O)CC(=O)O,inactive,inactive,inactive,inactive
CCCCCCCCCCCCCC(=O)OC,inactive,inactive,inactive,inactive
O=CN1CCOCC1,inactive,inactive,inactive,inactive
COC(C)=O,inactive,inactive,inactive,inactive

Structure (SMILES),Potency [1],Potency [2],Potency [3],Potency [4]
CCC(C)c1ccccc1 (centres undefined),inactive,inactive,inactive,inactive
COc1ccc(Cl)cc1C,inactive,inactive,inactive,inactive
CCCCCCCC/C=C\CCCCCCCC(=O)N(CCO)CCO,inactive,inactive,19.9 µM (active),inactive
CC(C)=CCNc1ncnc2c1ncn2[C@@H]1O[C@H](CO)[C@@H](O)[C@H]1O,inactive,inactive,inactive,inactive
C[C@@H]1C[C@H]2[C@@H]3CCC4=CC(=O)C=C[C@]4(C)[C@@]3(Cl)[C@@H](O)C[C@]2(C)[C@@]1(OC(=O)c1ccco1)C(=O)CCl,inactive,inactive,inactive,inactive
CCc1ccc(O)c(OC)c1,inactive,inactive,inactive,inactive
CCOC(=O)/C=C(C)/C=C/C=C(C)/C=C/c1c(C)cc(OC)c(C)c1C,inactive,inactive,inactive,inactive
CCCCCCOC(=O)CCCCC(=O)OCCCCCC,inactive,inactive,inactive,inactive
CS(C)=O,inactive,inactive,inactive,inactive
COc1ccc2c(c1)c1c3n2CCN(C)C3=NCC1,inactive,inactive,inactive,inactive
NCc1ccco1,inactive,inactive,inactive,inactive
CCC(Cl)C(Cl)C(Cl)CC(Cl)C(Cl)C(C)Cl (centres undefined),inactive,inactive,inactive,inactive
O=Cc1cc(O)ccc1Br,inactive,inactive,inactive,inactive
CCCC(=O)OCCc1ccccc1,inactive,inactive,inactive,inactive
C=CC(C)(O)CCCC(C)CCCC(C)CCCC(C)C (centres undefined),inactive,inactive,inactive,inactive
FC(F)(F)c1ccc(Cl)cc1Cl,inactive,inactive,inactive,inactive
O=CNc1ccccc1,inactive,inactive,inactive,inactive
C=Cc1ccc(C=C)cc1,inactive,inactive,inactive,inactive
